The values below come from PubChem BioAssay.

Several values for one entry are separate records, joined by “and”; a condition that tells them apart may be missing. Equal entries are not always repeated. Records with an inconclusive call do not appear. Activity calls are given as the source filed them. Unless noted, no stated cut-off is given here; in the data, active means inhibition above about 80%; inactive means the rest.

Test [1] in a line: growth inhibition of DIPG glioma cells, dose response, cell-based, JHH-DIPG-1, MIPE4.0, CellTiter-Glo, qHTS (AID 1347062; cut-off not given, nearly all actives have AC50 up to about 27 µM;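 on AC50: cells exposed to compound for two days before readout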). The following applies: JHH-DIPG-1 viability, CellTiter-Glo ATP luminescence.
Test [2] can be described thus: growth inhibition of DIPG glioma cells, dose response, cell-based, SU-DIPG-IV, MIPE4.0, CellTiter-Glo, qHTS (AID 1347063; cut-off not given, nearly all actives have AC50 up to about 30 µM;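 further: compound exposure lasted 48 hours before the viability readout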). The following applies: SU-DIPG-IV viability, CellTiter-Glo ATP luminescence. Background: Cellular ATP, detected with luciferase, serves as a proxy for viable cell number.
The nature of test [3]: growth inhibition of DIPG glioma cells, dose response, cell-based, SU-DIPG-XIII, MIPE5.0, CellTiter-Glo, qHTS (AID 1347064; cut-off not given, nearly all actives have AC50 up to about 23 µM;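 on AC50: cells exposed to compound for 48 hours before the viability read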). The following applies: SU-DIPG-XIII viability, CellTiter-Glo ATP luminescence.
Test [4] in a line: viability loss in pontine glioma line – cell-based, SU-DIPG-XXV, MIPE5.0, CellTiter-Glo, qHTS, dose response (AID 1347065; cut-off not given, nearly all actives have AC50 up to about 26 µM;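 further: cells exposed to compound for 48 hours before ATP readout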). The note with it: CellTiter-Glo ATP luminescence.
Test [5] can be described thus: SU-DIPG-VI glioma cell viability, MIPE4.0 library, CellTiter-Glo luminescence, qHTS (AID 1347066; cut-off not given, nearly all actives have AC50 up to about 30 µM;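 further: cells exposed to compound for 48 hours before readout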). The following applies: CellTiter-Glo ATP luminescence.
The nature of test [6]: JHH-DIPG-1 glioma cell viability, MIPE5.0 library, CellTiter-Glo luminescence, qHTS (AID 1347067; cut-off not given, nearly all actives have AC50 up to about 26 µM;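 further: cells exposed to compound for 48 hours before readout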). The note with it: JHH-DIPG-1 glioma viability, CellTiter-Glo ATP luminescence.
Test [7] can be described thus: SU-DIPG-XXV glioma cell viability, MIPE5.0 library, qHTS (AID 1347068; cut-off not given, nearly all actives have IC50 up to about 30 µM;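 on IC50: cells exposed to compound for 48 hours before viability readout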). On the technique in general: In qHTS, concentration-response curves come from the screen itself.
Test [8] is described as follows: LFS_MB_1R medulloblastoma cell growth inhibition, synergistic combos for chromothripsis tumors, cisplatin or BGB combos (AID 1671452).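 Further: cells exposed for 96 hours before readout.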 The note with it: LFS_MB_1R medulloblastoma cells, stronger effect = higher value.
A short description of test [9]: CRL2098 osteosarcoma cell growth inhibition, synergistic combos for chromothripsis tumors, BGB or cisplatin IC20 combos (AID 1671454).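 Further: cells exposed for 96 h before readout; 0% = vehicle DMSO and 100% = killing by high DMSO.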 The note with it: CRL2098 osteosarcoma cells, drug combinations, stronger effect = higher value.
The nature of test [10]: HD-MB03 medulloblastoma cell growth inhibition, synergistic combos for chromothripsis tumors, BGB or cisplatin IC20 combos (AID 1671455; in the data active means inhibition above about 83%;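 further: 0% = vehicle DMSO and 100% = high DMSO as cytotoxic control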). The following applies: HD-MB03 medulloblastoma cells, stronger effect = higher value.
Test [11] can be described thus: UWB1.289 ovarian carcinoma cell growth inhibition, synergistic combos for chromothripsis tumors, BGB or cisplatin combos (AID 1671456).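 Further: cells exposed to compound for four days; 0% = vehicle DMSO and 100% = killing by high DMSO.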 The note with it: UWB1.289 ovarian carcinoma cells, stronger effect = higher value.
A short description of test [12]: LFS_MB_2R medulloblastoma cell growth inhibition, synergistic combos for chromothripsis tumors, cisplatin combos (AID 1671457).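 Further: cells exposed to compound for four days before readout.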 The following applies: LFS_MB_2R medulloblastoma cells, stronger effect = higher value.
Test [13] can be described thus: UWB1.289_BRCA1 ovarian cancer growth, cell-based, BGB or cisplatin combinations (AID 1671459). The note with it: UWB1.289 BRCA1 ovarian carcinoma, drug combinations, stronger effect = higher value.
Test [14] can be described thus: human astrocyte viability loss, single and combined drugs, cytotoxicity control for chromothriptic childhood tumor combination screen, cell-based, BGB or cisplatin IC20 combos (AID 1671460).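 Further: cells exposed to compounds for 96 hours before viability readout; 0% = vehicle and 100% = killing control.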 The note with it: Human astrocytes, drug combinations, stronger effect = higher value.
Test [15] is described as follows: growth inhibition of BT084 medulloblastoma cells, cell-based, ICGC_MB145, cisplatin and BGB IC40 combos (AID 1671461).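 Further: cells exposed to drugs for 96 hours; 0% = vehicle DMSO and 100% = high DMSO full killing control.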 The note with it: drug combinations, stronger effect = higher value.
A short description of test [16]: growth inhibition of RCMB18 medulloblastoma cells, cell-based, cisplatin and BGB IC40 combos (AID 1671462).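 Further: cells exposed to compound for four days.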 The note with it: stronger effect = higher value.
Test [17] is described as follows: growth inhibition of CRL1545 osteosarcoma cells, cell-based, cisplatin and BGB IC20 combos (AID 1671464).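 Further: cells exposed to compound for 96 hours before readout; 0% = vehicle DMSO and 100% = high DMSO killing control.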 The note with it: stronger effect = higher value.
Test [18] in a line: viability rescue of complex I mutant cybrids, primary screen, cell-based, galactose medium, ATP luminescence (AID 1645843;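 active means z-score of at least 1.8 in each of two replicates, scored against plate mean and spread of sample wells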;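 further: positive z means more ATP and so rescue of galactose-driven cybrid death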). The note with it: complex I mutant cybrid cells, 72 h, stronger effect = higher value.
Test [19] concerns the target Mitogen-activated protein kinase 7 (Homo sapiens) (UniProt Q13164). Kind of test: ERK5 transactivation activators in reporter cells, primary screen, cell-based, HTS (AID 1508626;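 active means luciferase signal above three times the same-plate solvent-only control wells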;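 further: luciferase driven by Gal4-ERK5 fusion binding five Gal4 sites before minimal TATA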). The following applies: HeLa Gal4-ERK5 transactivation, 18 h, at 5 µM, stronger effect = higher value.
The target of test [20] is ATP-dependent translocase ABCB1 (Homo sapiens) (UniProt P08183). Kind of test: MDR1 (ABCB1) efflux transporter inhibition, cell-based (AID 377; in the data active means fluorescence slope change above about 50%). The note with it: MDR1-expressing cells, fluorescent substrate accumulation slope; stronger effect = higher value; concentration not given here.
The mark [21] stands for this setting: measured here: combination with cisplatin, at 0.5 µM.
Where [22] appears, read: measured here: combination with cisplatin, at 5 µM.

Mitogen-activated protein kinase 7 (Homo sapiens), sequence (Q13164 whole entry, looked up, the tested form may be a part): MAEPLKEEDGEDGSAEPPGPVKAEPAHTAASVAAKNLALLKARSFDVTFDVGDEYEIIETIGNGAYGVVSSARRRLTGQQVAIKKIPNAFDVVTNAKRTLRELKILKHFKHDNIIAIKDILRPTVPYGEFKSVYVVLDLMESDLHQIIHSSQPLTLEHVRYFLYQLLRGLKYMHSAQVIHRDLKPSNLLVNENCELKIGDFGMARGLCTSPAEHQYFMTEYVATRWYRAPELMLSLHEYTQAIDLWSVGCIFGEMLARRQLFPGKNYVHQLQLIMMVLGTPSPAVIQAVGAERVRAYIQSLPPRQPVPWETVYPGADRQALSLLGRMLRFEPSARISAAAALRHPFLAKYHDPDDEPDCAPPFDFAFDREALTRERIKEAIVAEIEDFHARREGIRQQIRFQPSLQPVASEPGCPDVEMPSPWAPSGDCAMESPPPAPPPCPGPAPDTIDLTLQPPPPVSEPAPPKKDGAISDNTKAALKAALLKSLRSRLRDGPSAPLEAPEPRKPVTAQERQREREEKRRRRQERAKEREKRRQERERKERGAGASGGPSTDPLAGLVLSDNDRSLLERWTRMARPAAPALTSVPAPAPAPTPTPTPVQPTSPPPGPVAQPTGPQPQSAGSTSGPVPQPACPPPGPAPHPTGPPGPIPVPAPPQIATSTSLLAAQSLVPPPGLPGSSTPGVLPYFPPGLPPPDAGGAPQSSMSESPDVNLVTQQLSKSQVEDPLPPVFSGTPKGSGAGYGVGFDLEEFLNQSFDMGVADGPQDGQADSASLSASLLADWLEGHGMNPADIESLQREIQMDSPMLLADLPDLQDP
ATP-dependent translocase ABCB1 (Homo sapiens), sequence (P08183 whole entry, looked up): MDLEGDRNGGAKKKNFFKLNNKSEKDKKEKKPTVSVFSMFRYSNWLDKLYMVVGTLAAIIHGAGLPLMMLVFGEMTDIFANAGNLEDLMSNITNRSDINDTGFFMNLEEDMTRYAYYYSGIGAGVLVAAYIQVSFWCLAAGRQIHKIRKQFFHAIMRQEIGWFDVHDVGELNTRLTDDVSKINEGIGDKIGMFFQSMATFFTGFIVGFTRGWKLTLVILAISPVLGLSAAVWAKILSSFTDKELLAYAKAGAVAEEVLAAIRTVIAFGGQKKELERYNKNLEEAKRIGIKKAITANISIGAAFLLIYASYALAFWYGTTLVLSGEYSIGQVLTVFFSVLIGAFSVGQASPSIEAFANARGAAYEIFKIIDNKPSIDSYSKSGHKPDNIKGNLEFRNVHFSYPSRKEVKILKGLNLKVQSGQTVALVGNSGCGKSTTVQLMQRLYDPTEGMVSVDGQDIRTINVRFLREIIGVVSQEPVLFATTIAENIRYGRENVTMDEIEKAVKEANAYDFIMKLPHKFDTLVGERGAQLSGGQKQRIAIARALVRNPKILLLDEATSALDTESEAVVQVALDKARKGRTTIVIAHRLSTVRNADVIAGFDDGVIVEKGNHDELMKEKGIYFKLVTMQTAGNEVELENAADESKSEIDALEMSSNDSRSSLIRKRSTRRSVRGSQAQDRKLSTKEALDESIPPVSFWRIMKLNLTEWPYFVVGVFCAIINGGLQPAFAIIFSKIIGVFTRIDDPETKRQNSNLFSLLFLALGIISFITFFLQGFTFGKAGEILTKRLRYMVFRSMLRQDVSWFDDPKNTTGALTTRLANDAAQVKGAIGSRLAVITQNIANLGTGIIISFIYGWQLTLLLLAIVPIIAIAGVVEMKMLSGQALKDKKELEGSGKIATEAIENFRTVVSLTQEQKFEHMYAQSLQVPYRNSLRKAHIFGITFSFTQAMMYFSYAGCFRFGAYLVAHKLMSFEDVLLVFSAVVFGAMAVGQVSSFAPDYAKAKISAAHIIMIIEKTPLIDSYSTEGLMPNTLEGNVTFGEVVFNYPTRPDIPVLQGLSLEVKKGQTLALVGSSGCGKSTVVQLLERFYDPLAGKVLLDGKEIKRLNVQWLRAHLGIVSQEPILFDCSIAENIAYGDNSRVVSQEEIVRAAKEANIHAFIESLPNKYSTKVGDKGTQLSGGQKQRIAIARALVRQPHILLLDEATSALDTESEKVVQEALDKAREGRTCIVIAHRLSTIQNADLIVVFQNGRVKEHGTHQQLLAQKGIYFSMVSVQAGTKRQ

One may read the inhibition as the drop in the measured response relative to a control, in per cent. Take `O=C(O)c1cc(=O)[nH]c(=O)[nH]1`: the compound was called inactive in test [1], in test [2], in test [3], in test [4], in test [5] and in test [6]. In addition, the result in [7] was inactive. Also, the inhibition is -8.32% (inactive) and -28.4% (inactive) in test [8] (at 0.5 µM); -17.9% and -11.5% in test [8] (measured here: combination with BGB IC40, at 0.05 µM); 16.2% and -37.9% in test [8] (setting [21]); -31% and -23.1% in test [8] (setting [22]); 2.38% (inactive) and -59.4% (inactive) in [9] (at 0.5 µM); -8.75% and -29.4% in test [9] (measured here: combination with BGB at IC20, at 0.5 µM). Moreover, the inhibition in [9] (measured here: combination with cisplatin at IC20, at 0.5 µM) is 11.3% and -77.4%; in [10] (at 0.5 µM), 6.65% (inactive) and -10.7% (inactive); in test [10] (measured here: combo with BGB at IC20, at 0.5 µM), 8.02% and -14.5%; in test [10] (measured here: combo with cisplatin at IC20, at 0.5 µM) it was 1.03% and -2.03%; in test [11] (at 0.5 µM), 9.26% (inactive) and -11.7% (inactive); in test [11] (measured here: inhibition with BGB combination, at 0.05 µM) it was 1.2% and -34.8%. Moreover, the inhibition in test [11] (measured here: inhibition with cisplatin combination, at 0.05 µM) was -6.87% and -27.5%; in [12] (at 0.5 µM), 8.17% (inactive) and -25% (inactive); in test [12] (setting [21]) it was -0.428% and -22.3%; in test [12] (setting [22]) it was 15.8% and -23.2%; in test [13] (BGB combination, concentration series, at 5 µM) it was 11.8% and -20.6%; in test [13] (at 0.5 µM), 7.12% (inactive) and -21.5% (inactive). For the same compound, the inhibition was 16.5% and -12.9% in test [13] (cisplatin combination, concentration series, at 5 µM); 6.1% (inactive) and -13.7% (inactive) in test [14] (at 0.5 µM); 3.75% and -11.6% in test [14] (measured here: combo with BGB IC20, at 0.5 µM); 18.5% and -10.3% in [14] (measured here: combo with cisplatin IC20, at 0.5 µM); 0.676% (inactive) and -23.4% (inactive) in test [15] (at 0.5 µM); 4.02% and -10.6% in test [15] (cisplatin combination, at 0.5 µM). The inhibition was -30.1% and 9.58% in test [15] (cisplatin combination, at 5 µM); 29.1% and 10.4% in [15] (measured here: BGB IC40 combination 0.05 uM, at 0.05 µM); 10.6% and -23.7% in test [15] (single agent, at 5 µM); 4.65% (inactive) and -11.2% (inactive) in test [16] (at 0.5 µM); 33.1% and 20.6% in test [16] (cisplatin combo, at 5 µM); 20.2% and -17.2% in [16] (measured here: BGB IC40 combination, at 0.05 µM). In addition, the inhibition in test [16] (setting [21]) is 10.8% and 27.7%; in test [16] (single agent, at 5 µM), -13.7% and -20.9%; in test [17] (at 0.5 µM) it was -2.03% (inactive) and 7.29% (inactive); in test [17] (measured here: with BGB IC20 combination, at 0.5 µM), -9.08% and 1.78%; in [17] (measured here: with cisplatin IC20 combination, at 0.5 µM) it was 1.49% and 10%; in [17] (single agent, at 0.05 µM), 0.986% and -9.64%. Moreover, in test [17] (single agent, at 5 µM), the inhibition is -15.6% and -9.76%.
What is called AC50 is the concentration at which the activity in the assay is half-maximal. On to `CC(C)Cn1cnc2c(N)nc3ccccc3c21`, for which the AC50 in [1] was 18700 nM (active); in test [2], 20900 nM (active). Besides, the compound was called inactive in test [3], in [5], in test [6] and in [7]. The z-score in test [18] is 0.245 (inactive).
In general, IC50 refers to the concentration at which inhibition is half-maximal. `COc1cccc2c1C(=O)c1c(O)c3c(c(O)c1C2=O)C[C@@](O)(C(C)=O)C[C@@H]3O[C@H]1C[C@H](N)[C@H](O)[C@H](C)O1`: the AC50 is 33.2 nM (active) in test [1]; 46.9 nM (active) in [2]; 742 nM (active) in test [3]; 742 nM (active) in test [4]; 742 nM (active) in test [6]. Further, the IC50 in test [7] was 3320 nM (active). The luciferase signal in test [19] was 300 AU (active). Besides, the z-score in [18] was -2.16 (inactive).
Turning to `CC(=O)c1ccc2c(c1)N(CCCN(C)C)c1ccccc1S2`, the fluorescence slope change in test [20] is 72% (active). In test [19], the luciferase signal was 32 AU (inactive). The z-score in test [18] is -0.995 (inactive).
Turning to `OC(CCN1CCCCC1)(c1ccccc1)C1CC2C=CC1C2` (stereo unspecified), the fluorescence slope change in test [20] was 23% (inactive). The result in [1], in [2], in [4], in test [5], in [6] and in test [7] was inactive. For the same compound, the luciferase signal in test [19] was 60 AU (inactive). For the same compound, the z-score in test [18] is -0.86 (inactive).
As to `CC(=O)NCCCS(=O)(=O)O`, the outcome in [3], in [4] and in test [7] was inactive. Further, the luciferase signal in test [19] was 52 AU (inactive).
For the compound `CCN(CC)C(=O)c1ccc(O)c(OC)c1`, the fluorescence slope change in test [20] was 53.1% (active). Moreover, the luciferase signal in test [19] was 52 AU (inactive). Besides, the z-score in [18] was 0.21 (inactive).
`C[C@H]1[C@H](NC(=O)/C(=N/OC(C)(C)C(=O)O)c2csc(N)n2)C(=O)N1S(=O)(=O)O` (stereo in doubt): the result in test [1], in test [2] and in test [5] was inactive.
